# Measured values published in PubChem BioAssay AID1159580 (chemical genetic matrix, 2015).
# About 2,000 (36%) of roughly 5,500 compounds were called active. Inconclusive results (about 18%) are left out. This is one part of the list. A number with no mark means an inactive call. Cut-off read from the data, not from the text of the source: active = normalized growth mostly below about 0.91 (no sharp cut-off); inconclusive = no clear call, values can overlap the other calls; inactive = mostly above about 0.92.
# Test: chemical genetic growth profiling, strain panel (AID 1159580);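 note: tested at 20 µM; growth read once vehicle control cultures reached saturation at 30 °C; 1 = growth at the plate median or of vehicle wells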
# Settings: growth OD
structure (smiles),measurement,setting,value
CCCc1nc2c(C)cc(-c3nc4ccccc4n3C)cc2n1Cc1ccc(-c2ccccc2C(=O)O)cc1,normalized growth,"S. cerevisiae deletion strains, locus YJR043C, strain POL32, stronger effect = lower value",0.991
same,normalized growth,"S. cerevisiae deletion strains, locus YJR066W, strain TOR1, stronger effect = lower value",0.952
same,normalized growth,"S. cerevisiae deletion strains, locus YKL068W, stronger effect = lower value",1.01
same,normalized growth,"S. cerevisiae deletion strains, locus YKL085W, strain MDH1 (second series), stronger effect = lower value",1.08 [resistant] (active)
same,normalized growth,"S. cerevisiae deletion strains, locus YKL085W, strain MDH1, stronger effect = lower value",1.08 [resistant] (active)
same,normalized growth,"S. cerevisiae deletion strains, locus YKL160W, strain elf1, stronger effect = lower value",1.03
same,normalized growth,"S. cerevisiae deletion strains, locus YKL190W, strain CNB1, stronger effect = lower value",1
same,normalized growth,"S. cerevisiae deletion strains, locus YKR001C, strain vps1, stronger effect = lower value",1.02
same,normalized growth,"S. cerevisiae deletion strains, locus YKR026C, strain gcn3, stronger effect = lower value",1.02
same,normalized growth,"S. cerevisiae deletion strains, locus YKR091W, strain srl3, stronger effect = lower value",1.01
same,normalized growth,"S. cerevisiae deletion strains, locus YLL001W, strain dnm1, stronger effect = lower value",1.01
same,normalized growth,"S. cerevisiae deletion strains, locus YLL026W, stronger effect = lower value",1
same,normalized growth,"S. cerevisiae deletion strains, locus YLL041C, strain sdh2, stronger effect = lower value",1.01
same,normalized growth,"S. cerevisiae deletion strains, locus YLR027C, strain aat2, stronger effect = lower value",1
same,normalized growth,"S. cerevisiae deletion strains, locus YLR039C, strain RIC1, stronger effect = lower value",0.975
same,normalized growth,"S. cerevisiae deletion strains, locus YLR058C, strain SHM2, stronger effect = lower value",1
same,normalized growth,"S. cerevisiae deletion strains, locus YLR102C, strain apc9, stronger effect = lower value",1
same,normalized growth,"S. cerevisiae deletion strains, locus YLR113W, strain HOG1, stronger effect = lower value",1
same,normalized growth,"S. cerevisiae deletion strains, locus YLR221C, strain rsa3, stronger effect = lower value",0.994
same,normalized growth,"S. cerevisiae deletion strains, locus YLR258W, strain gsy2, stronger effect = lower value",1.01
same,normalized growth,"S. cerevisiae deletion strains, locus YLR262C, strain YPT6 (second series), stronger effect = lower value",0.975
same,normalized growth,"S. cerevisiae deletion strains, locus YLR262C, strain YPT6, stronger effect = lower value",0.998
same,normalized growth,"S. cerevisiae deletion strains, locus YLR268W, strain sec22, stronger effect = lower value",1
same,normalized growth,"S. cerevisiae deletion strains, locus YLR320W, strain mms22, stronger effect = lower value",0.983
same,normalized growth,"S. cerevisiae deletion strains, locus YLR330W, strain CHS5, stronger effect = lower value",1
same,normalized growth,"S. cerevisiae deletion strains, locus YLR342W, strain FKS1 (second series), stronger effect = lower value",1
same,normalized growth,"S. cerevisiae deletion strains, locus YLR342W, strain FKS1, stronger effect = lower value",1
same,normalized growth,"S. cerevisiae deletion strains, locus YLR357W, strain rsc2, stronger effect = lower value",1.03
same,normalized growth,"S. cerevisiae deletion strains, locus YLR370C, strain arc18, stronger effect = lower value",1.01
same,normalized growth,"S. cerevisiae deletion strains, locus YLR371W, strain rom2, stronger effect = lower value",1
same,normalized growth,"S. cerevisiae deletion strains, locus YLR384C, strain iki3, stronger effect = lower value",1.03
same,normalized growth,"S. cerevisiae deletion strains, locus YLR418C, strain cdc73, stronger effect = lower value",1
same,normalized growth,"S. cerevisiae deletion strains, locus YML016C, strain PPZ1, stronger effect = lower value",0.997
same,normalized growth,"S. cerevisiae deletion strains, locus YML032C, strain rad52, stronger effect = lower value",1
same,normalized growth,"S. cerevisiae deletion strains, locus YML120C, strain ndi1, stronger effect = lower value",1
same,normalized growth,"S. cerevisiae deletion strains, locus YML124C, strain tub3, stronger effect = lower value",0.998
same,normalized growth,"S. cerevisiae deletion strains, locus YMR058W, strain fet3, stronger effect = lower value",1.01
same,normalized growth,"S. cerevisiae deletion strains, locus YMR078C, strain ctf18, stronger effect = lower value",1.02
same,normalized growth,"S. cerevisiae deletion strains, locus YMR125W, strain sto1, stronger effect = lower value",0.99
same,normalized growth,"S. cerevisiae deletion strains, locus YMR129W, stronger effect = lower value",1.01
same,normalized growth,"S. cerevisiae deletion strains, locus YMR205C, strain PFK2, stronger effect = lower value",1
same,normalized growth,"S. cerevisiae deletion strains, locus YMR223W, strain ubp8, stronger effect = lower value",1.03
same,normalized growth,"S. cerevisiae deletion strains, locus YMR231W, strain pep5, stronger effect = lower value",1.02
same,normalized growth,"S. cerevisiae deletion strains, locus YMR263W, strain SAP30, stronger effect = lower value",0.994
same,normalized growth,"S. cerevisiae deletion strains, locus YMR307W, strain GAS1, stronger effect = lower value",0.995
same,normalized growth,"S. cerevisiae deletion strains, locus YNL067W, strain RPL9B, stronger effect = lower value",0.992
same,normalized growth,"S. cerevisiae deletion strains, locus YNL071W, strain lat1, stronger effect = lower value",1.01
same,normalized growth,"S. cerevisiae deletion strains, locus YNL128W, strain TEP1, stronger effect = lower value",1.01
same,normalized growth,"S. cerevisiae deletion strains, locus YNL183C, strain NPR1, stronger effect = lower value",0.969
same,normalized growth,"S. cerevisiae deletion strains, locus YNL209W, strain ssb2, stronger effect = lower value",1
same,normalized growth,"S. cerevisiae deletion strains, locus YNL233W, strain BNI4, stronger effect = lower value",0.985
same,normalized growth,"S. cerevisiae deletion strains, locus YNL248C, strain rpa49, stronger effect = lower value",1.02
same,normalized growth,"S. cerevisiae deletion strains, locus YNL250W, strain rad50, stronger effect = lower value",1.03
same,normalized growth,"S. cerevisiae deletion strains, locus YNL271C, strain bni1, stronger effect = lower value",1.02
same,normalized growth,"S. cerevisiae deletion strains, locus YNL298W, strain CLA4, stronger effect = lower value",1.02
same,normalized growth,"S. cerevisiae deletion strains, locus YNL307C, strain MCK1, stronger effect = lower value",1.01
same,normalized growth,"S. cerevisiae deletion strains, locus YNL322C, strain KRE1 (second series), stronger effect = lower value",0.976
same,normalized growth,"S. cerevisiae deletion strains, locus YNR049C, strain mso1, stronger effect = lower value",1.02
same,normalized growth,"S. cerevisiae deletion strains, locus YNR052C, strain pop2, stronger effect = lower value",1.01
same,normalized growth,"S. cerevisiae deletion strains, locus YOL006C, strain TOP1, stronger effect = lower value",0.995
same,normalized growth,"S. cerevisiae deletion strains, locus YOL012C, strain htz1",0.863
same,normalized growth,"S. cerevisiae deletion strains, locus YOL147C, strain pex11, stronger effect = lower value",1.01
same,normalized growth,"S. cerevisiae deletion strains, locus YOR001W, strain rrp6, stronger effect = lower value",0.99
same,normalized growth,"S. cerevisiae deletion strains, locus YOR061W, strain CKA2, stronger effect = lower value",0.996
same,normalized growth,"S. cerevisiae deletion strains, locus YOR069W, strain VPS5, stronger effect = lower value",1.01
same,normalized growth,"S. cerevisiae deletion strains, locus YOR070C, strain gyp1, stronger effect = lower value",1.01
same,normalized growth,"S. cerevisiae deletion strains, locus YOR080W, strain dia2, stronger effect = lower value",1.01
same,normalized growth,"S. cerevisiae deletion strains, locus YOR083W, strain WHI5, stronger effect = lower value",1.01
same,normalized growth,"S. cerevisiae deletion strains, locus YOR106W, strain vam3, stronger effect = lower value",1.03
same,normalized growth,"S. cerevisiae deletion strains, locus YOR136W, strain idh2, stronger effect = lower value",1.01
same,normalized growth,"S. cerevisiae deletion strains, locus YOR144C, strain elg1, stronger effect = lower value",1.01
same,normalized growth,"S. cerevisiae deletion strains, locus YOR184W, strain ser1, stronger effect = lower value",0.999
same,normalized growth,"S. cerevisiae deletion strains, locus YOR231W, strain MKK1, stronger effect = lower value",0.998
same,normalized growth,"S. cerevisiae deletion strains, locus YOR265W, strain rbl2, stronger effect = lower value",1.01
same,normalized growth,"S. cerevisiae deletion strains, locus YOR270C, strain vph1, stronger effect = lower value",0.954
same,normalized growth,"S. cerevisiae deletion strains, locus YOR290C, strain snf2, stronger effect = lower value",1.01
same,normalized growth,"S. cerevisiae deletion strains, locus YOR316C, strain cot1, stronger effect = lower value",0.999
same,normalized growth,"S. cerevisiae deletion strains, locus YPL051W, strain arl3, stronger effect = lower value",1.01
same,normalized growth,"S. cerevisiae deletion strains, locus YPL055C, strain LGE1, stronger effect = lower value",0.974
same,normalized growth,"S. cerevisiae deletion strains, locus YPL078C, strain atp4, stronger effect = lower value",1.01
same,normalized growth,"S. cerevisiae deletion strains, locus YPL106C, strain sse1, stronger effect = lower value",0.996
same,normalized growth,"S. cerevisiae deletion strains, locus YPL240C, strain hsp82, stronger effect = lower value",1.01
same,normalized growth,"S. cerevisiae deletion strains, locus YPL256C, strain CLN2, stronger effect = lower value",0.969
same,normalized growth,"S. cerevisiae deletion strains, locus YPR119W, strain clb2, stronger effect = lower value",1
same,normalized growth,"S. cerevisiae deletion strains, locus YPR141C, strain kar3, stronger effect = lower value",1.01
same,normalized growth,"S. cerevisiae deletion strains, locus YPR163C, strain tif3, stronger effect = lower value",0.997
same,normalized growth,"S. cerevisiae deletion strains, locus YPR167C, strain met16, stronger effect = lower value",1.01
same,normalized growth,"S. cerevisiae deletion strains, strain wtn01, stronger effect = lower value",1.05
same,normalized growth,"S. cerevisiae strains, strain wild type, stronger effect = lower value",1
